Test results from PubChem BioAssay (Tox21).
“And” between values parts separate entries of the source, which are not always exact repeats. Identical values can stand only once. Results filed as inconclusive are left out. Some compounds were tested as several samples or in several runs, with calls that do not always agree. The source made the active and inactive calls. Calls come from the whole dose curve; as a rule, active = well fitted curve in the direction sought with a large enough effect in the repeat runs; inconclusive = weak or mixed curves; inactive = no such curve, though single readings can be large; an effect the other way counts as inactive or inconclusive.

Legend:
[1] = A CellTox Green Cytotoxicity Assay to monitor cytotoxicity in HEK293 cells - 32 hour (AID 1224881); note: nearly all actives have a fitted effect of over 40% in size
How it was run: (§1)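 Tox21 screen in HEK293: membrane-impermeant cyanine dye fluoresces on binding dead-cell DNA; compound pinned 5 h post-seeding, plates held at 37 C, signal read repeatedly through 40 h.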

[2] = A CellTox Green Cytotoxicity Assay to monitor cytotoxicity in HepG2 cells - 0 hour (AID 1224882); note: nearly all actives have a fitted effect of over 35% in size
How it was run: (§2)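 Measurements at 0, 8, 16, 24, 32 and 40 h of treatment captured CellTox Green fluorescence in HepG2 cells that had been co-plated with reagent and preincubated 5 h at 37 C/5% CO2.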

[3] = A CellTox Green Cytotoxicity Assay to monitor cytotoxicity in HEK293 cells - 8 hour (AID 1224884); note: nearly all actives have a fitted effect of over 35% in size
How it was run: as §1

[4] = qHTS RealTime-Glo MT Cell Viability Assay in HepG2 cells - 16 hour (AID 1224885); note: nearly all actives have a fitted effect of over 50% in size
How it was run: (§3)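 Real-time, nonlytic viability: 600 HepG2 cells/well mixed with NanoLuc enzyme plus prosubstrate; 5 h settle, compound (DMSO) added by pintool; luminescence monitored over 40 h at 37 C.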

[5] = qHTS RealTime-Glo MT Cell Viability Assay in HEK293 cells - 24 hour (AID 1224886); note: nearly all actives have a fitted effect of over 50% in size; note: potency is the fitted concentration of half-maximal effect
How it was run: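 Cells + reagent dispensed (600 cells/well, HEK293) → 5 h at 37 C/5% CO2 → 23 nL compound in DMSO pinned → 40 h at 37 C → luminescence read at 0, 8, 16, 24, 32, 40 h.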

[6] = qHTS RealTime-Glo MT Cell Viability Assay in HEK293 cells - 8 hour (AID 1224887); note: nearly all actives have a fitted effect of over 50% in size; note: potency is the fitted concentration of half-maximal effect
How it was run: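 HEK293 + NanoLuc + prosubstrate, 600 cells/well; 5 h, 37 C/5% CO2; compound 23 nL in DMSO by pintool; 37 C; luminescence read at 0, 8, 16, 24, 32 and 40 h time points.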

[7] = qHTS RealTime-Glo MT Cell Viability Assay in HepG2 cells - 0 hour (AID 1224889); note: nearly all actives have a fitted effect of over 50% in size; note: potency is the fitted concentration of half-maximal effect
How it was run: as §3

[8] = A CellTox Green Cytotoxicity Assay to monitor cytotoxicity in HepG2 cells - 8 hour (AID 1224890); note: nearly all actives have a fitted effect of over 45% in size; note: potency is the fitted concentration of half-maximal effect
How it was run: as §2

[9] = A CellTox Green Cytotoxicity Assay to monitor cytotoxicity in HEK293 cells - 16 hour (AID 1224888); note: nearly all actives have a fitted effect of over 35% in size
How it was run: as §1

[10] = A CellTox Green Cytotoxicity Assay to monitor cytotoxicity in HepG2 cells - 32 hour (AID 1224883); note: nearly all actives have a fitted effect of over 50% in size; note: potency is the fitted concentration of half-maximal effect
How it was run: as §2

Measured: Potency

CCN(CC)CCNC(=O)c1ccc(N)cc1
inactive: [1] | [2] | [3] | [4] | [5] | [6] | [7] | [8]

CCCOCC(C)O (stereo not given)
inactive: [1] | [3] | [4] | [5] | [6] | [9] | [7] | [8]

CC/C=C(\C(=O)N[C@@H]1C(=O)N2C(C(=O)OCOC(=O)C(C)(C)C)=C(COC(N)=O)CS[C@H]12)c1csc(N)n1
inactive: [1] | [10] | [3] | [4] | [5] | [6] | [9] | [7] | [8]

C[n+]1ccn(CCO)c1
inactive: [1] | [3] | [4] | [5] | [6] | [7] | [8]

CC/C(C)=N/O
inactive: [1] | [3] | [4] | [5] | [6] | [9] | [7] | [8]

C=C(CC(=O)O)C(=O)O
inactive: [1] | [10] | [3] | [4] | [5] | [6] | [9] | [7] | [8]

CCCCCC(C)=O
inactive: [1] | [2] | [3] | [4] | [5] | [6] | [7] | [8]

NC(N)=S
inactive: [1] | [3] | [4] | [5] | [6] | [7] | [8]

C=C(C)CC(C)(C)C
inactive: [1] | [3] | [4] | [5] | [6] | [9] | [7] | [8]

NC(=O)NC(N)=O
inactive: [1] | [3] | [4] | [5] | [6] | [9] | [7] | [8]

CN1CCCC1=O
inactive: [2] | [10] | [3] | [4] | [5] | [6] | [9] | [7] | [8]

CS(=O)(=O)c1ccc(Cl)cc1
inactive: [1] | [10] | [3] | [4] | [5] | [6] | [7] | [8]

OCCOCCOCCOCCOCCO
inactive: [2] | [10] | [3] | [4] | [5] | [6] | [9] | [7] | [8]

Cc1ccc(C(C)C)cc1
inactive: [1] | [2] | [3] | [4] | [5] | [6] | [7] | [8]

CCCN(CCC)C(=O)SCC
inactive: [1] | [10] | [3] | [4] | [5] | [6] | [9] | [7] | [8]

CCCCC(=O)O
inactive: [1] | [10] | [3] | [4] | [5] | [6] | [7] | [8]

COc1cc(NC(=O)CC(C)=O)c(OC)cc1Cl
inactive: [1] | [3] | [4] | [6] | [7] | [8]
inactive and 21.9 µM (active): [5]

O=[N+]([O-])c1ccccc1C(F)(F)F
inactive: [2] | [10] | [3] | [4] | [5] | [6] | [9] | [7] | [8]

Cc1ccncc1
inactive: [1] | [10] | [3] | [4] | [5] | [6] | [9] | [7] | [8]

Cc1ccc(Cl)cc1
inactive: [1] | [10] | [3] | [4] | [5] | [6] | [9] | [7] | [8]

O=C(c1ccccc1)c1ccc(O)c(O)c1O
inactive: [1] | [2] | [3] | [4] | [5] | [6] | [7] | [8]

CCc1cccc(O)c1
inactive: [1] | [10] | [3] | [4] | [5] | [6] | [7] | [8]

OCC(CO)(CO)CO
inactive: [1] | [10] | [3] | [4] | [5] | [6] | [9] | [7] | [8]

O=C1C(N(CO)C(=O)NCO)N(CO)C(=O)N1CO (stereo not given)
inactive: [2] | [10] | [3] | [4] | [5] | [6] | [9] | [7] | [8]

Oc1ccc(Cc2ccccc2O)cc1
inactive: [10] | [3] | [4] | [7] | [8]
active: [5] 12.3 µM

O=C1CCCCCCCCCCC1
inactive: [2] | [3] | [4] | [5] | [6] | [7] | [8]

O=c1n(CCCN2CCN(c3cccc(Cl)c3)CC2)nc2ccccn12
49 µM (active) and inactive: [7]
active: [5] 13.8 µM and 16.9 µM | [6] 11 µM and 10.7 µM
inactive: [2] | [3] | [4] | [9] | [8]

C1CCCNCC1
inactive: [2] | [3] | [4] | [5] | [6] | [7] | [8]

COC(=O)OC
inactive: [10] | [3] | [4] | [5] | [6] | [9] | [7] | [8]

CC1(C)C(=O)N(Cl)C(=O)N1Cl
inactive: [2] | [10] | [3] | [4] | [5] | [6] | [9] | [7] | [8]

CCn1cc(C(=O)O)c(=O)c2cc3c(cc21)OCO3
inactive: [2] | [10] | [3] | [4] | [5] | [6] | [7] | [8]

O=C1O[C@H]([C@H](O)CO)C(O)=C1O
inactive: [2] | [10] | [3] | [4] | [5] | [6] | [9] | [7] | [8]

CCc1cccc(CC)c1N
inactive: [2] | [10] | [3] | [4] | [5] | [6] | [7] | [8]

Cc1cccc(C)c1[N+](=O)[O-]
inactive: [10] | [3] | [4] | [5] | [6] | [9] | [7] | [8]

CC(C)=CCC/C(C)=C/C=O
inactive: [10] | [3] | [4] | [5] | [6] | [7] | [8]

CC(=O)OC[C@H]1O[C@@](COC(C)=O)(O[C@H]2O[C@H](COC(C)=O)[C@@H](OC(C)=O)[C@H](OC(C)=O)[C@H]2OC(C)=O)[C@@H](OC(C)=O)[C@@H]1OC(C)=O
inactive: [2] | [3] | [4] | [5] | [6] | [9] | [7] | [8]

O=C(NCC1CCCCN1)c1cc(OCC(F)(F)F)ccc1OCC(F)(F)F (stereo not given)
inactive: [3] | [4] | [5] | [6] | [9] | [7] | [8]

CCCCCCCCO
inactive: [2] | [3] | [4] | [5] | [6] | [9] | [7] | [8]

CC(COCC(C)OC(=O)c1ccccc1)OC(=O)c1ccccc1 (stereo not given)
inactive: [2] | [10] | [3] | [4] | [9] | [7] | [8]

CCCCC(CC)COC(=O)c1ccc(C(=O)OCC(CC)CCCC)cc1 (stereo not given)
inactive: [2] | [10] | [3] | [4] | [5] | [6] | [9] | [7] | [8]

CC(=O)OC/C=C(\C)CCC=C(C)C
inactive: [3] | [4] | [5] | [6] | [9] | [7] | [8]

CC(=O)OC(C)(C)C1CC=C(C)CC1 (stereo not given)
inactive: [2] | [10] | [3] | [4] | [5] | [6] | [9] | [7] | [8]

Cc1ccccc1Cl
inactive: [3] | [4] | [5] | [6] | [9] | [7] | [8]

CN=C(NC#N)NCCSCc1nc[nH]c1C
inactive: [2] | [3] | [4] | [5] | [6] | [7] | [8]

O=[N+]([O-])c1cc(C(F)(F)F)ccc1Cl
inactive: [2] | [3] | [4] | [5] | [6] | [9] | [7] | [8]

CCOC(=O)c1ccc(O)cc1
inactive: [2] | [3] | [4] | [5] | [6] | [9] | [7] | [8]

OCC(O)CS (stereo not given)
inactive: [2] | [10] | [3] | [4] | [5] | [6] | [9] | [7] | [8]

C=CC(=O)NCOCCCC
inactive: [10] | [3] | [4] | [5] | [6] | [7] | [8]

Brc1ccc(Oc2ccc(Br)cc2)cc1
inactive: [2] | [10] | [3] | [4] | [5] | [6] | [9] | [7] | [8]

COc1ccc2cc3[n+](cc2c1OC)CCc1cc2c(cc1-3)OCO2
active: [5] 4.4 µM and 10.7 µM
inactive: [10] | [3] | [4] | [9] | [7] | [8]

CCCOC(=O)NCCCN(C)C
inactive: [3] | [4] | [5] | [6] | [9] | [7] | [8]

CC1=CC(=O)CC(C)(C)C1
inactive: [3] | [4] | [5] | [6] | [9] | [7] | [8]
25.3 µM (active) and inactive: [10]

COC(=O)CCCCC(=O)OC
inactive: [2] | [10] | [3] | [4] | [5] | [6] | [9] | [7] | [8]

C=C1C[C@]23C[C@@]1(O)CC[C@H]2[C@@]12C=C[C@H](O)[C@@](C)(C(=O)O1)[C@H]2[C@@H]3C(=O)O
inactive: [2] | [10] | [3] | [4] | [5] | [6] | [7] | [8]

CC(C=O)Cc1ccc(C(C)(C)C)cc1 (stereo not given)
inactive: [2] | [10] | [3] | [4] | [5] | [6] | [9] | [7] | [8]

CC(=O)OCc1ccc2c(c1)OCO2
inactive: [10] | [3] | [4] | [5] | [6] | [9] | [7] | [8]

NC1CCCCC1N (stereo not given)
inactive: [3] | [4] | [5] | [6] | [7] | [8]

Nc1cccc(N)n1
inactive: [2] | [10] | [3] | [4] | [5] | [6] | [9] | [7] | [8]

CC(=O)Nc1ccc(CC(=O)O)cc1
inactive: [2] | [3] | [4] | [5] | [6] | [9] | [7] | [8]

CO[Si](CCCNCCN)(OC)OC
inactive and 49 µM (active): [10] | [8]
inactive: [2] | [3] | [4] | [5] | [6] | [9] | [7]

Cc1cc(C)cc(O)c1
inactive: [10] | [3] | [4] | [5] | [6] | [9] | [7] | [8]
